# In PubChem BioAssay (NCATS):
# Records with an inconclusive call do not appear. Unmarked numbers belong to inactive results. Active and inactive are the calls of the source. Calls follow the shape of the dose curve; as a rule, active = well fitted inhibition curve with a large enough effect; inconclusive = small, poorly fitted or top-dose-only effect; inactive = flat fitted curve, though single readings scatter.
# Tests used:
# [1] = system: KB-3-1; assay: Cytotoxic Profiling of Annotated Libraries Using Quantitative High-Throughput Screening (AID 1296008); conditions: Five cell lines viability, CellTiter-Glo ATP luminescence, 48-72 h; max response: stronger effect = lower value; also: nearly all actives have a fitted effect of over 60% in size
# Procedure, shortened: (§1)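 Compounds were pin-transferred onto cells and incubated 48 or 72 hr at 37 degree Celsius, 95% humidity. CellTiter-Glo was added, plates sat 10 min at room temperature, then ATP-coupled luminescence was imaged as the viability read-out.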
# [2] = system: NIH3T3; assay: as above; conditions: Five cell lines viability, CellTiter-Glo ATP luminescence, 48-72 h; max response: stronger effect = lower value
# Procedure, shortened: as §1
# % is scaled to controls: 0 for no effect and ±100 for the full control effect; potency is read from the fitted curve at half-maximal effect.
smiles,measurement,setting,value
O=C(Nc1ccnc(NC(=O)C2CC2)c1)c1c(Cl)cccc1Cl,Potency,[1],20.6 µM (active)
same,Potency,[2],6.51 µM (active)
CN(C)CCN(Cc1ccc(-c2ccc(CNCCc3ccccc3)cc2)cc1)C(=O)CCC1CCCC1,Potency,[1],4.61 µM (active)
same,Potency,[2],4.11 µM (active)
CCNC(=O)C#Cc1ccc2c(C(=Nc3ccc(CN(C)C)cc3)c3ccccc3)c(O)[nH]c2c1,Potency,[1],0.0282 µM (active)
same,Potency,[2],0.709 µM (active)
C=C[C@]1(C)C[C@H](O)[C@H]2C(=C)C(=O)O[C@@H]2[C@H]1C(=C)CO,outcome,[1],inactive
same,max response,[2],-30%
CCC(C)C(=O)OC1C(C)C2(O)C(C=C(CO)CC3(O)C(=O)C(C)=CC32)C2C(C)(C)C12OC(=O)C(C)C (stereo not given),max response,[1],7.48%
same,max response,[2],-1.26%
CCCC1([C@H](O)C/C=C/[C@H]2[C@H](O)CC(=O)[C@@H]2CCCCCCC(=O)OC)CCC1,max response,[1],-18.2%
C=C(C)[C@@H]1CC=C(COC(=O)NC(=O)c2ncn3c(=O)n(C)nnc23)CC1,max response,[1],2.36%
same,Potency,[2],18.4 µM (active)
COc1cc2ncnc(Oc3ccc(CC(=O)Nc4cnn(C(C)C)c4)cc3)c2cc1OC,max response,[1],0.878%
same,Potency,[2],23.1 µM (active)
